This passage reports inhibition results from PubChem BioAssay AID720486 (Milwaukee Institute for Drug Discovery, 2013).

The structures appear in SMILES notation. The list shows a part of the results. Values without a mark were called inactive. Activity calls are given as the source filed them.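 Rule for the calls: active = inhibition of at least 50%; inactive = the rest.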

The experiment has as its target Single-stranded DNA-binding protein (Escherichia coli (strain K12)) (UniProt P0AGE0). The experiment in a line: disruption of SSB binding to ssDNA – biochemical, fluorescence polarization, selected ChemBridge compounds, counter-screen for HCV NS3 helicase inhibitor project (AID 720486).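 Note: displacers lower Cy5 polarization so higher inhibition means more SSB displaced.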 The following applies: E. coli SSB binding Cy5-dT15, fluorescence polarization; at 100 µM; hits give high values. (In general: Polarisation of emitted light reports the rotation of a fluorescent probe.)

Chain of Single-stranded DNA-binding protein (Escherichia coli (strain K12)) (P0AGE0 whole entry, looked up): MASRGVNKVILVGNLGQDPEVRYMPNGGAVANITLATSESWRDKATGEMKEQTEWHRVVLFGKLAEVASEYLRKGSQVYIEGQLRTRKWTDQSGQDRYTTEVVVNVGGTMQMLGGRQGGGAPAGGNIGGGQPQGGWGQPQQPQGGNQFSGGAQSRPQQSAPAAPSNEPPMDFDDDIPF

On to `COc1cc(/C(O)=C(\C#N)c2nc3ccccc3n2C)cc(OC)c1OC`, for which the inhibition is 10.2%.

In the case of `Cc1ccc(C(=O)C[n+]2cc(-c3ccccc3)n3c2CCCCC3)cc1`, the inhibition is 5.34%.

For `Cc1ccc(C(=O)NCCNc2ccc([N+](=O)[O-])cc2)cc1`, the inhibition is 34.5%.

As for `O=C1NC(=O)C(=Cc2cc([N+](=O)[O-])cc(Br)c2O)C(=O)N1`, the inhibition was 51.5% (active).

In the case of `CCN(CC)c1ccc(NC(=O)/C(=C\c2ccccc2)NC(C)=O)cc1`, the inhibition was 55.1% (active).

As for `N#Cc1c(N)nc2sc(C(=O)Nc3ccccc3)c(N)c2c1-c1ccco1`, the inhibition was 16.3%.

Regarding `COc1ccc(N2C(=O)C=CC2=O)c([N+](=O)[O-])c1`, the inhibition was -5.58%.

Take `CCN(CC)c1ccc(C=C2C(=O)N(C)C(=O)N(C)C2=O)c(O)c1`: the inhibition was 30.8%.

With `C=CCN1C(=O)/C(=C\c2cc(OC)c(O)c([N+](=O)[O-])c2)C(=O)NC1=S`, the inhibition is 98.8% (active).

Regarding `O=C(NC(=S)Nc1ccc(-c2nc3cc(Cl)ccc3o2)cc1)c1ccco1`, the inhibition is 19.9%.

As to `CCOc1ccc(C=C2C(=O)NC(=O)NC2=O)cc1Cl`, the inhibition is 19.9%.

`COc1cc(C=C2C(=O)NC(=O)NC2=O)ccc1OCCOc1ccc([N+](=O)[O-])cc1`: the inhibition was 19.9%.

As to `COc1ccc(C(=O)Oc2ccc3oc(=O)cc(C)c3c2)cc1OC`, the inhibition is 12.6%.

Turning to `CC(C)(C)N1C(=O)NC(=O)C(=Cc2cccs2)C1=O`, the inhibition was 11.4%.

For the molecule `O=c1c2c(nc3cc(-c4cccc(F)c4)[nH]n13)CCS2`, the inhibition is 84.2% (active).

One may read the inhibition as the drop in the measured response relative to a control, in per cent.
